Laboratory results: the antibiotic and cytotoxicity screens of Wong et al. (2023)
In all, about 39,000 compounds went through this assay and about 3,300 (8.5%) were called active. What follows is part of a selection rich in actives, with near analogues and random picks from the rest.

system: HepG2; assay: cytotoxicity call (relative viability < 0.9); settings: 10 µM

SMILES	cytotoxicity call
C[C@@H]1CN([C@@H](C)CO)C(=O)c2cc(NC(=O)Cc3ccccc3)ccc2O[C@@H](C)CCCCO[C@@H]1CN(C)S(=O)(=O)c1ccc(F)cc1	inactive
COc1ccc(NC(=O)Nc2ccc3c(c2)C(=O)N([C@@H](C)CO)C[C@H](C)[C@H](CN(C)Cc2ccc(Cl)c(Cl)c2)O3)cc1	active
C[C@H](CO)N1C[C@H](C)[C@H](CN(C)CC2CCCCC2)OCCCC[C@H](C)Oc2ccc(NC(=O)Nc3ccc(C(F)(F)F)cc3)cc2C1=O	active
COC(=O)[C@@H](NC(=O)Cn1cc(CCC(=O)NO)nn1)c1ccccc1	inactive
C=CCOC(=O)[C@@H]1[C@H]2C(=O)O[C@H](c3ccccc3)[C@H](c3ccccc3)N2[C@H](c2ccc(OCCOC(=O)[C@H]3C[C@H]4C(=O)NCC(=O)N4[C@H]3c3ccc(O)cc3)cc2)[C@@]12C(=O)Nc1ccc(I)cc12	inactive
O=c1cc(-c2ccc(O)cc2)oc2cc(O)cc(O)c12	inactive
COc1ccc(-c2cccc(-c3nc(C(=O)NCC(F)(F)F)cc4c3[C@@H](CCO)N([S@](=O)C(C)(C)C)C4)c2)cc1	inactive
C[C@@H]1CCCCO[C@H](CN(C)C(=O)Nc2ccc(C(F)(F)F)cc2)[C@H](C)CN([C@H](C)CO)C(=O)c2cc(NS(=O)(=O)c3cn(C)cn3)ccc2O1	inactive
CCS(=O)(=O)N1C[C@]2(CN(C2)C(=O)Nc2ccc(cc2)F)c2c(n(c3cc(ccc23)OC)C)[C@H]1CO	inactive
C[C@H](CO)N1C[C@H](C)[C@H](CN(C)S(=O)(=O)c2ccccc2)OCCCC[C@H](C)Oc2ccc(NC(=O)NC3CCCCC3)cc2C1=O	active
C[C@H](CO)N1C[C@H](C)[C@H](CN(C)Cc2ccncc2)Oc2ccc(NS(=O)(=O)c3cn(C)cn3)cc2CC1=O	inactive
C[C@H]1CN([C@@H](C)CO)C(=O)Cc2cc(NC(=O)NC3CCCCC3)ccc2O[C@H]1CN(C)Cc1ccc(Oc2ccccc2)cc1	active
C=CCN(CC=C)S(=O)(=O)c1nnc[nH]1	inactive
C=CCC[C@H](Cc1ccc(F)cc1)C(=O)OC[C@H](Cc1c[nH]c2ccccc12)NC(=O)[C@H](CC=C)CC(=O)N(CCO)Cc1ccccc1	inactive
Cc1cccc(CN(C)C[C@@H]2Oc3ncc(-c4cc5ccccc5o4)cc3C(=O)N([C@H](C)CO)C[C@@H]2C)c1	active
CN1CCN(C(=O)C[C@H]2CC[C@@H]3[C@H](COC[C@H](O)CN3Cc3ccc4c(c3)OCO4)O2)CC1	inactive
Cc1ccc(S(=O)(=O)Nc2ccc3c(c2)C(=O)N([C@@H](C)CO)C[C@@H](C)[C@@H](CN(C)Cc2ccc(Cl)c(Cl)c2)O3)cc1	active
Cc1nc(S(=O)(=O)N[C@H]2CCS(=O)(=O)C2)cn1C	active
C[C@H]1CN([C@@H](C)CO)S(=O)(=O)c2ccc(-c3cncnc3)cc2O[C@H]1CN(C)C(=O)Cc1ccncc1	inactive
C[C@H]1CN([C@@H](C)CO)S(=O)(=O)c2ccc(C3=CCCCC3)cc2O[C@@H]1CN(C)S(=O)(=O)c1cn(C)cn1	inactive
COc1ccc([C@@H]([C@H](Cc2ccccc2)OC(C)=O)N2C[C@H]3[C@@H]([C@@H](O)c4ccccc4)ON(C)[C@H]3[C@@H]2Cc2ccccc2)cc1	active
C[C@@H]1CN([C@@H](C)CO)C(=O)c2cc(NC(=O)Nc3cccc4ccccc34)ccc2O[C@H]1CN(C)CC1CCCCC1	inactive
CO[C@H]1O[C@H](CO)[C@@H](OC(=O)Nc2ccccc2-c2ccccc2)[C@H](OC(=O)Nc2ccccc2)[C@@H]1OC(=O)Nc1ccccc1	active
COc1ccc(NC(=O)Nc2ccc3c(c2)C(=O)N([C@@H](C)CO)C[C@@H](C)[C@@H](CN(C)Cc2ccc(Cl)c(Cl)c2)OCCCC[C@@H](C)O3)cc1	active

SMILES	cytotoxicity call
Cl.Nc1c2c(nc3ccccc13)CCCC2	active
Cc1ccc(S(=O)(=O)Nc2ccc3c(c2)C(=O)N([C@H](C)CO)C[C@H](C)[C@H](CN(C)Cc2ccc4c(c2)OCO4)OCCCC[C@@H](C)O3)cc1	inactive
C[C@H]1COC(=O)[C@@H](Cc2ccc(F)cc2)CC=CC[C@@H](CC(=O)N[C@H](CO)Cc2ccccc2)C(=O)N1	inactive
C[C@@H]1CCCCO[C@H](CN(C)Cc2ccc3c(c2)OCO3)[C@H](C)CN([C@@H](C)CO)C(=O)c2cc(NC(=O)Nc3ccc(C(F)(F)F)cc3)ccc2O1	active
C[C@@H]1CN([C@@H](C)CO)C(=O)c2cc(NC(=O)NC3CCCCC3)ccc2O[C@@H](C)CCCCO[C@@H]1CN(C)Cc1ccc2c(c1)OCO2	inactive
Cc1noc(C)c1S(=O)(=O)Nc1ccc2c(c1)CC(=O)N([C@@H](C)CO)C[C@H](C)[C@H](CN(C)Cc1ccncc1)O2	inactive
O=C(NCc1ccccc1)OCCO	inactive
Cn1c(=O)cnn(CCCCN2CCN(c3ncccn3)CC2)c1=O	inactive
C[C@@H]1CN([C@@H](C)CO)C(=O)c2cccc(NC(=O)c3ccncc3)c2O[C@@H]1CN(C)Cc1ccc(Oc2ccccc2)cc1	inactive
NNC(=O)Cc1nc2ccccc2[nH]1	inactive
COc1ccc(NC(=O)Nc2ccc3c(c2)C(=O)N([C@H](C)CO)C[C@H](C)[C@@H](CN(C)C(=O)Nc2ccc(C(F)(F)F)cc2)OCCCC[C@H](C)O3)cc1	inactive
O=C(C[C@@H]1CC[C@H]2[C@@H](COC[C@@H](O)CN2C(=O)c2ccccc2F)O1)N1CCN(c2ccccc2)CC1	inactive
C[C@H]1CN([C@@H](C)CO)C(=O)c2c(c3ccccc3n2C)-c2ccccc2CO[C@@H]1CN(C)S(C)(=O)=O	inactive
C[C@H](CO)N1C[C@H](C)[C@@H](CN(C)C(=O)Nc2ccc(C(F)(F)F)cc2)Oc2ccc(NS(=O)(=O)c3ccc(F)cc3)cc2C1=O	inactive
C[C@@H]1CCCCO[C@@H](CN(C)C(=O)Cc2ccccc2)[C@@H](C)CN([C@@H](C)CO)C(=O)c2cc(NS(=O)(=O)c3ccc(Cl)cc3)ccc2O1	inactive
Cc1ccc(S(=O)(=O)N(C)C[C@@H]2Oc3ccc(NS(=O)(=O)c4ccccc4)cc3C(=O)N([C@H](C)CO)C[C@@H]2C)cc1	inactive
C[C@@H]1CCCCO[C@H](CN(C)S(=O)(=O)c2ccccc2)[C@@H](C)CN([C@H](C)CO)C(=O)c2cc(NC(=O)C3CCCCC3)ccc2O1	inactive
C[C@H](CO)N1C[C@H](C)[C@H](CN(C)C(=O)Nc2ccc(C(F)(F)F)cc2)Oc2ncc(-c3ccc(C#N)cc3)cc2C1=O	inactive
O=C(NCC(=O)N1CCOCC1)c1ccccc1	inactive
CC(C)NC(=O)N(C)C[C@@H]1Oc2c(NC(=O)Nc3ccc4c(c3)OCO4)cccc2C(=O)N([C@H](C)CO)C[C@H]1C	inactive
COc1ccc(S(=O)(=O)Nc2cccc3c2O[C@H](CN(C)Cc2ccc(Oc4ccccc4)cc2)[C@@H](C)CN([C@H](C)CO)C3=O)cc1	inactive
OCc1cccc(CO)c1F	inactive
C[C@@H]1CN([C@@H](C)CO)C(=O)c2c(c3ccccc3n2C)-c2ccccc2CO[C@@H]1CN(C)Cc1ccc(O)cc1	inactive
C[C@@H]1CN([C@@H](C)CO)C(=O)c2cc(NC(=O)C3CCCCC3)ccc2O[C@@H](C)CCCCO[C@H]1CN(C)C(=O)Nc1cccc2ccccc12	inactive

SMILES	cytotoxicity call
C[C@@H]1CN([C@@H](C)CO)C(=O)c2cc(NS(=O)(=O)c3ccccc3)ccc2O[C@@H](C)CCCCO[C@@H]1CN(C)C(=O)Nc1ccc2c(c1)OCO2	inactive
C[C@@H]1CN([C@@H](C)CO)C(=O)Cc2cc(NC(=O)NC3CCCCC3)ccc2O[C@H]1CN(C)S(=O)(=O)c1cn(C)cn1	inactive
COc1ccc(NC(=O)Nc2ccc3c(c2)C(=O)N([C@H](C)CO)C[C@H](C)[C@@H](CN(C)Cc2ccccc2)OCCCC[C@H](C)O3)cc1	inactive
COc1ccc(NC(=O)N(C)C[C@H]2Oc3c(NC(=O)CCCCCC(=O)Nc4ccccc4N)cccc3C(=O)N([C@@H](C)CO)C[C@H]2C)cc1	inactive
C[C@@H]1CN([C@@H](C)CO)C(=O)c2cc(Br)cnc2O[C@@H]1CN(C)S(=O)(=O)c1ccc(F)cc1	inactive
Cc1ccc(S(=O)(=O)Nc2ccc3c(c2)C(=O)N([C@@H](C)CO)C[C@@H](C)[C@@H](CN(C)Cc2ccc4c(c2)OCO4)OCCCC[C@H](C)O3)cc1	inactive
C[C@H]1CCCCO[C@H](CN(C)C(=O)NC2CCCCC2)[C@@H](C)CN([C@@H](C)CO)C(=O)c2cc(NC(=O)Nc3ccc(C(F)(F)F)cc3)ccc2O1	active
C[C@H]1CN([C@@H](C)CO)C(=O)Cc2cc(NC(=O)NC3CCCCC3)ccc2O[C@@H]1CN(C)Cc1ccc(Oc2ccccc2)cc1	inactive
C[C@@H]1CCCCO[C@@H](CN(C)C(=O)Nc2ccc3c(c2)OCO3)[C@@H](C)CN([C@@H](C)CO)C(=O)c2cc(NC(=O)NC3CCCCC3)ccc2O1	inactive
C[C@@H]1CCCCO[C@@H](CN(C)Cc2ccc(C(F)(F)F)cc2)[C@H](C)CN([C@H](C)CO)C(=O)c2cc(NC(=O)c3ccccc3)ccc2O1	inactive
COc1cccc(NC(=O)N(C)C[C@@H]2Oc3ncc(C#Cc4cccnc4)cc3C(=O)N([C@H](C)CO)C[C@@H]2C)c1	inactive
Cc1ccc(S(=O)(=O)N(C)C[C@H]2Oc3cc(C#Cc4ccncc4)ccc3S(=O)(=O)N([C@@H](C)CO)C[C@H]2C)cc1	active
C[C@H]1CN([C@@H](C)CO)C(=O)c2cccc(NC(=O)CCCCCC(=O)Nc3ccccc3N)c2O[C@@H]1CN(C)Cc1ccc(-c2ccccc2)cc1	inactive
C[C@H](CO)N1C[C@H](C)[C@@H](CN(C)C(=O)Nc2ccc(C(F)(F)F)cc2)OCCCC[C@H](C)Oc2ccc(NC(=O)Nc3ccc(F)cc3)cc2C1=O	inactive
CN(CCO)c1ccccn1	inactive
C[C@@H]1CN([C@H](C)CO)C(=O)Cc2cc(NC(=O)Nc3cccc4ccccc34)ccc2O[C@H]1CN(C)C(=O)Nc1cccc2ccccc12	inactive
CC(C)(C)NC(=O)[C@@H]1CN(Cc2cccnc2)CCN1C[C@@H](O)C[C@@H](Cc1ccccc1)C(=O)N[C@H]1c2ccccc2C[C@H]1O	inactive
C[C@H]1CN([C@@H](C)CO)C(=O)c2cccc(NS(=O)(=O)c3ccc(Cl)cc3)c2O[C@@H]1CN(C)Cc1ccc(Cl)c(Cl)c1	active
Cc1ccc(S(=O)(=O)N(C)C[C@@H]2OCCCC[C@@H](C)Oc3ccc(NC(=O)Nc4ccc5c(c4)OCO5)cc3C(=O)N([C@@H](C)CO)C[C@@H]2C)cc1	inactive
CO[C@H]1CN(C)C(=O)c2ccc(NC(=O)C3CC3)cc2OC[C@@H](C)N(C(=O)CN2CCOCC2)C[C@H]1C	inactive
CC(C)NC(=O)N(C)C[C@H]1Oc2ccc(NS(=O)(=O)c3ccc(Cl)cc3)cc2CC(=O)N([C@H](C)CO)C[C@H]1C	inactive
CC(=O)OC1CC23CC24CCC(OC2OCC(O)C(O)C2O)C(C)(C)C4CCC3C2(C)CC3OC4(CC(C)C3C12C)OC(O)C1(C)OC41 (configuration not stated)	inactive
CSc1nc(=O)c(CCO)c(C)[nH]1	inactive
C[C@@H]1CCCCO[C@@H](CN(C)C(=O)c2ccccc2)[C@H](C)CN([C@@H](C)CO)C(=O)c2cc(NS(=O)(=O)c3ccccc3)ccc2O1	inactive
